# HP1b binding inh = HTS for Inhibitors of HP1-beta Chromodomain Interactions with Methylated Histone Tails; Chromobox protein homolog 1 (Homo sapiens), P83916; AlphaScreen HP1-beta / biotin-H3K9me3 peptide binding; Potency, µM (series often up to 114 µM), without a hit: at the highest dose activity change, negative = inhibition, hits mostly inhibitors; 390,000 compounds, 0.56% hits; further: potency means the concentration at half of the fitted maximal effect; nearly all actives have a fitted effect of over 70% in size
#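 Compound inhibition of the preformed complex between 50 nM HP1-beta and 50 nM biotinylated H3K9me3 peptide was read by AlphaScreen. Buffer was PBS pH 7.4 with 0.01% Tween-20. Incubations ran 30 min at room temperature, with 10 ug/mL donor/acceptor beads.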
# PLK1 PBD block = qHTS for Inhibitors of PLK1-PDB (polo-like kinase 1 - polo-box domain): Primary Screen. Potency, µM, for the others: max response, negative = inhibition, most hits filed as inhibitors. 360,000 compounds, 2.8% hits. Plk1 PBD binding of FITC phosphopeptide, fluorescence polarization; further: potency means the concentration at half of the fitted maximal effect; series mostly up to about 57 µM; on the % scale 0 is the no-effect control and ±100 the full control effect; nearly all actives have a fitted effect of over 65% in size
# PI5P4Ka inh = qHTS for Inhibitors of phosphatidylinositol 5-phosphate 4-kinase (PI5P4K) | max response, % | PI5P4Kalpha enzyme, ADP-Glo luminescence, 60 min; stronger effect = lower value | AID 652105, 2013 | Phosphatidylinositol 5-phosphate 4-kinase type-2 alpha (Homo sapiens), P48426 | 330,000 compounds, 1.2% hits; active means max response of -50% or lower; inconclusive means between -30% and -50%; inactive means -30% or higher; further: value at the top dose of about 77 µM; on the % scale 0 is the no-effect control and ±100 the full control effect
#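 Quantitative HTS of the MLSMR library against PI5P4Kalpha with substrate. ATP added last at 5 microM final; room temperature, 60 minutes. Remaining ATP depleted, ADP converted and read as luminescence.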
# BAZ2B inh = qHTS Assay for Inhibitors of BAZ2B | AID 504333, 2011 | 360,000 compounds, 4.4% hits | Bromodomain adjacent to zinc finger domain protein 2B (Homo sapiens), Q9UIF8 | AlphaScreen BAZ2B-H3K14Ac peptide displacement | Potency, µM (titrated, usually from 114 µM), without a hit: at the top dose activity change, negative = inhibition, most hits filed as inhibitors; further: potency means the concentration at half of the fitted maximal effect; on the % scale 0 is the no-effect control and ±100 the full control effect; nearly all actives have a fitted effect of over 60% in size
#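 Multi-concentration screen (max 110 uM) measuring displacement of acetylated histone H3 peptide from BAZ2B by AlphaScreen, using 50 nM protein, 50 nM peptide and 10 ug/mL streptavidin donor plus Ni-chelate acceptor beads.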
# KAT2A inh = qHTS Assay for Inhibitors of GCN5L2. Histone acetyltransferase KAT2A (Homo sapiens), Q92830. GCN5L2 HAT assay, ThioGlo1 CoA-SH fluorescence. Potency, µM (series often up to 58.9 µM), for inactives: at the highest dose activity change, negative = inhibition, most hits filed as inhibitors. 390,000 compounds, 0.21% hits. AID 504327, 2011; further: potency means the concentration at half of the fitted maximal effect; on the % scale 0 is the no-effect control and ±100 the full control effect
# Target sequence (Q92830 whole entry, looked up): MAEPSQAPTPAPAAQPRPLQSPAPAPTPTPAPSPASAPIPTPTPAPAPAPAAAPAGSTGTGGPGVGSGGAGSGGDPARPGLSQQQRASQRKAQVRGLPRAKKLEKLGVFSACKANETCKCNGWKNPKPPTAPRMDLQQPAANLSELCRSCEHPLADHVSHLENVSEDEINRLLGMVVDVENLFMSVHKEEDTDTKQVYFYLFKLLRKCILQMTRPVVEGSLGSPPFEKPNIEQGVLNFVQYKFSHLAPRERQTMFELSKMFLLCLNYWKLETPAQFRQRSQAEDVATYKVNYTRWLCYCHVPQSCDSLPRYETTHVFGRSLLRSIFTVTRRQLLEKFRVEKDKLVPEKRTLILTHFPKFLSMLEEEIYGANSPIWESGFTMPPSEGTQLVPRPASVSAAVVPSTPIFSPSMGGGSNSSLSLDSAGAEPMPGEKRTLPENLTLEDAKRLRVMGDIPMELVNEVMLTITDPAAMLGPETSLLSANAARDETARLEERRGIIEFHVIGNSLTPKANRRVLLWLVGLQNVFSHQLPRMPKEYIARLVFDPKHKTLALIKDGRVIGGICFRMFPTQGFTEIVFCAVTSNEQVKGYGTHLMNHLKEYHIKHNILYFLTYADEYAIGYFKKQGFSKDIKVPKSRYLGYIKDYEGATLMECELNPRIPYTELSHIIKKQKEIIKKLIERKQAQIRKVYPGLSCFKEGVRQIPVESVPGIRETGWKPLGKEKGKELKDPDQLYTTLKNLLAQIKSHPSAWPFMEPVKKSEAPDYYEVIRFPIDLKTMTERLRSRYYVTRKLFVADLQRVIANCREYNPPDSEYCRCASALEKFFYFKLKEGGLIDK
#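 Fluorescence readout, Ex340nm/Em540nm: ThioGlo1 (50uM final) reacts with free CoA thiol released as 20nM GCN5L2 acetylates H3(1-25) peptide (75uM) using acetyl-CoA (70uM). Compound and enzyme sat 15 min beforehand; 20 min room-temperature reaction.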
# JMJD2A Tudor = qHTS Assay for Inhibitors of JMJD2A-Tudor Domain | 390,000 compounds, 4.4% hits | Potency, µM (series often up to 114 µM), without a hit: at the top dose activity change, negative = inhibition, usual class: inhibitors | AID 504339, 2011 | AlphaScreen JMJD2A-Tudor / H3K4me3 peptide binding; further: potency means the concentration at half of the fitted maximal effect; on the % scale 0 is the no-effect control and ±100 the full control effect; nearly all actives have a fitted effect of over 50% in size
# The depositor's hits bear a star; ? = inconclusive; nt = not tested or not shown; [ ] = remark or other dose. Rows were chosen to be rich in hits. Some 7% of all compounds tested hit in one or more screens of this group. Unless noted, the call rests on the fitted dose curve; in most records, active means well fitted curve in the direction sought with a large enough effect; inconclusive means small, poorly fitted or top-dose-only effect, or another doubt; inactive means no such curve, though single readings can be large; an effect the other way counts as inactive or inconclusive.
SMILES,HP1b binding inh,PLK1 PBD block,PI5P4Ka inh,BAZ2B inh,KAT2A inh,JMJD2A Tudor
CNc1sc(C(=O)c2cccs2)c(N)c1-c1nc2ccccc2s1,-16%,-17%,1,-6%,-8%,50µM*
CCn1cc([N+](=O)[O-])c(=O)c2cc(F)c(N3CCOCC3)cc21,44%,-17%,2,?,1%,-3%
CCS(=O)c1ccccc1C(=O)OCC(=O)Nc1ccc2ccccc2c1 (centres undefined),29%,1%,1,nt,-6%,3%
Cc1ccc(S(=O)(=O)Nc2nnc(C(C)(C)C)s2)cc1,-2%,24µM*,-6,-6%,-22%,-5%
CCCCCCCCCCCCCCCCCCc1ccc(C(=O)/C=C\C(=O)O)cc1,nt,nt,nt,nt,2.8µM*,nt
Nc1cc2c(cc1Cl)-c1ccc(Cl)cc1C2,13%,-7%,3,nt,nt,-29%
Oc1ccc(N=Nc2nc(-c3ccccc3)c(-c3ccccc3)[nH]2)cc1,-72%,4%,-12,11µM*,-14%,22µM*
CCc1ccc(Nc2n[n+](C)c(-c3ccncc3)s2)cc1,-16%,?,?,56µM*,?,56µM*
CC1=NN(c2ccc(Br)cc2)C(=O)/C1=C/c1cccs1,-53%,8.4µM*,24,4.5µM*,-11%,?
Cc1ccc(NC(=O)CN2C(=O)CSC2=O)cc1,30%,-8%,0,6%,-14%,-8%
CCOC(=O)C1(Cc2ccccc2)CCCN(Cc2cnn(CC)c2)C1 (centres undefined),22%,3%,-1,-2%,7%,4%
COc1ccc(CCNCC(O)COc2c(C)cccc2C)cc1OC (centres undefined),?,-18%,-3,50µM*,-9%,?
COc1ccc(-n2ncc3c2CC(C)(C)CC3NC(=O)c2c(C)cc(=O)oc2C)cc1 (centres undefined),17%,24µM*,-3,-10%[57.1 µM],-4%,?
COc1cc2c(cc1OC)C1O[C@](CCCCN3C(=O)c4ccccc4C3=O)(C2)Oc2c1c(=O)oc1ccc(F)cc21,nt,nt,nt,8.9µM*,?,nt
O=C(NNS(=O)(=O)c1ccc([N+](=O)[O-])cc1)c1ccccc1,9%,-1%,13,nt,nt,?
Cc1ccc(C)c(S(=O)(=O)N2CCN(c3ncccn3)CC2)c1,96%,-7%,-2,-1%,0%,-5%[11.4 µM]
COc1cccc2cc(-c3nc(Nc4cccc(C)c4)sc3C)c(=O)oc12,19%,nt,nt,5%,-14%,-19%
O=C([C@@H]1CCCN1C(=O)c1cccs1)N1CCN(S(=O)(=O)c2cccc(F)c2)CC1,55%,0%,5,-4%,-3%,-7%
CCn1c(SCc2ccccc2F)nnc1-c1ccncc1,14%[57 µM],-23%,1,-1%,4%,-13%
CC(=O)N1c2ccc(S(=O)(=O)N3CCCC3)cc2CC1C(=O)NCc1cccc(F)c1 (centres undefined),-6%,24µM*,-16,-11%,-25%,?
CCOc1ccc(-c2cc3nc(C4CCN(C(=O)OC(C)(C)C)CC4)c(C(=O)Nc4ccc(C)cc4C)cn3n2)cc1,45%,nt,nt,1%,-15%,-12%
Cc1ccc(N2CC(C(=O)Nc3ccccc3C(=O)NC3CCCCC3)CC2=O)cc1C (centres undefined),-11%,-9%,-2,nt,nt,20µM*
C=CC(C)=C[C@@]1(C)SC(=O)C(C)=C1O,nt,nt,nt,nt,4%,nt
CCN(CC)c1ccc(NC2CC(=O)N(CCc3ccc(OC)cc3)C2=O)cc1 (centres undefined),?,1%,-19,35µM*,16%,40µM*
CCCOc1ccc(C(=O)Nc2ccccc2[N+](=O)[O-])cc1,?,?,2,nt,nt,56µM*
SMILES,HP1b binding inh,PLK1 PBD block,PI5P4Ka inh,BAZ2B inh,KAT2A inh,JMJD2A Tudor
COc1cccc(C(=O)N2CCN(Cc3ccccn3)CC2)c1,-23%,0%,1,20µM*,1%,3.5µM*
Fc1cccc(C2NN=C(c3ccccc3)S2)c1 (centres undefined),54%,?,-3,-3%,1%,-10%
COc1ccc(-c2cc(NC=O)c3ncc(-c4ccc(OC)c(OC)c4)n3c2)cc1,nt,-21%,-51*,nt,nt,nt
Cc1nnc(SCC(=O)NNC(=O)c2ccccc2)n1-c1ccccc1,28%,-3%,2,8%,0%,50µM*
COc1ccc(C)cc1NC(=O)CN1C(=O)COc2ccc(C)cc21,34%,-19%,0,1%,2%,-9%
COc1cc(NC(=S)N2CCN(C)CC2)c(OC)cc1Cl,12%,19µM*,-4,-19%,-12%,1%
O=[N+]([O-])c1cc(S(=O)(=O)Nc2ccccc2)ccc1N1CCN(c2ccc(O)cc2)CC1,-83%,5%,3,28µM*,-1%,13µM*
N#Cc1c(-c2ccccc2)cc(-c2ccccc2)nc1SCCC(=O)O,-11%,21µM*,-20,3%,-21%,-22%
O=C(CN1CCN(S(=O)(=O)c2ccccc2)CC1)Nc1cccc(C(F)(F)F)c1,-10%,?,-1,20%,-4%,79µM*
COc1ccccc1NC(=O)Nc1ccc(S(=O)(=O)Nc2onc(C)c2C)cc1,31%,-8%,-10,-2%,-6%,-14%
O=[N+]([O-])c1ccc(OCCCCN2CCc3ccccc3C2)cc1,?,-14%,-10,79µM*,-6%,20µM*
NC(=O)c1ccccc1NC(=O)CCc1ccccc1,27%,-10%,nt,-6%,1%,-14%
CCC(C(=O)Nc1cc(-c2cn3cccnc3n2)ccc1C)c1ccccc1 (centres undefined),29%[57 µM],nt,nt,3%,4%,22µM*
c1ccc(-c2nc(NCC3CCCO3)c3ccccc3n2)nc1 (centres undefined),53%,-6%,0,?,-1%,89µM*
Nc1nc(-c2ccccc2)[nH]c(=O)c1N=O,8%,-6%,-7,79µM*,6%,-22%
CC1(c2ccc(OC(F)F)cc2)NC(=O)N(CC(=O)NCCC2=CCCCC2)C1=O (centres undefined),25%,-6%,-1,0%,-3%,-13%
O=C(COC(=O)Cc1ccc(Cl)cc1)NCc1ccco1,?,-23%,-8,nt,-14%,56µM*
COc1ccc(C(=O)N2CCN(CCc3ccccn3)CC2)cc1,41%,-4%,-1,?,4%,-5%

# From PubChem
